High-throughput results deposited in PubChem BioAssay by The Scripps Research Institute Molecular Screening Center.
This excerpt belongs to a sample that is enriched for hits.
TTR transcr act: activators of transthyretin transcription; SH-SY5Y TTR promoter Gaussia luciferase, luminescence; 100% = recombinant luciferase protein wells; activation, % at 16.7 µM; 92,000 compounds, 1.3% hits;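 active = activation above the mean of all tested compounds plus 3 SD, cut at about 9.5% in these data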;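 note: cells exposed to compounds for one day before reading; 0% = median of all test compound wells on the plate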
TTR inh HuH7: HuH7 TTR transcription inhibition, counter-screen; inhibition, % at 16.7 µM; shares compounds with TTR transcr act; 1,100 compounds, 4% hits; HuH7 TTR promoter-Gaussia luciferase reporter, luminescence; AID 1117279;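 active = average inhibition above the solvent-only control wells' mean plus 3 SD, cut at about 15% in these data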;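 note: 0% = cells with DMSO only and 100% = cells with inhibitor control FD; inhibitors lower well luminescence so higher value means more inhibition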
TTR act confirm: confirmation of human transthyretin transcription activators | shares compounds with TTR transcr act | SHSY5Y TTR promoter Gaussia luciferase, luminescence; 100% = purified Lucia enzyme wells, no cells | activation, % at 16.7 µM | 1,100 tested, under 10 active | AID 1117280;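 active = mean activation above a set limit taken from the earlier primary screen, cut at about 11% in these data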;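 note: 0% = DMSO-treated cells and 100% = recombinant Lucia luciferase without cells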
The depositor's hits bear a star; ! = not confirmed by another sample.

`O=C(/C=C/[C@H]1O[C@@H](n2cnc3c(NC(=O)c4ccccc4)ncnc32)[C@H](O)[C@@H]1O)NCC1CCCO1` (stereo partly drawn) gave TTR transcr act -0.7.
`c1ccc(-c2cccc(CNc3nc(-c4ccccn4)nnc3-c3ccccc3)c2)cc1` gave TTR transcr act -3.5.
`O=C1CN(C(=O)NCC(=O)N[C@@H](C(=O)O)c2ccccc2)c2ccccc2N1` gave TTR transcr act 1.1.
C[C@@H]1CN([C@@H](C)CO)C(=O)CCCn2cc(nn2)CO[C@H]1CN(C)C(=O)c1ccc(N2CCN(C)CC2)cc1 was read as TTR transcr act 0.2.
Cc1cccc(NC(=O)CSc2nnc(C)n2Cc2ccccc2)c1 was read as TTR transcr act 5.7.
Screening CN(C)S(=O)(=O)c1cccc(NC(=O)COC(=O)c2c[nH]c(=O)[nH]c2=O)c1 returned TTR transcr act 0.0.
CCC(CC)NC(=O)O[C@H]1CC[C@@]23CCCN2C(=O)CCC[C@H]3[C@H]1C was read as TTR transcr act 2.0.
COc1ccc(C(=O)COC(=O)c2ccccc2O)c(OC)c1 was read as TTR transcr act -1.8.
`COc1cc(C(=O)N(C)CC2CCN(CCc3cccc(C(F)(F)F)c3)CC2)ccc1C` gave TTR transcr act -1.5.
Screening O=C(C1CCC1)n1ccc2ccc(-c3ccc4ccn(Cc5ccccc5)c4c3)cc21 returned TTR transcr act -1.5.
`COc1cccc(NC(=O)Cc2cccs2)c1` gave TTR transcr act -2.0.
For O=C(NNC(=O)c1cc2ccccc2oc1=O)c1ccccc1 the results were TTR transcr act 0.4.
COc1ccc(C(=O)NCc2cccnc2)cc1OC was read as TTR transcr act 1.2.
Screening COc1cc(C(=O)N2C[C@H]3CC[C@H]2C3)ccc1OC1CCN(C(C)=O)CC1 returned TTR transcr act 0.0.
Cc1csc(NC(=O)CSc2nnc(Cc3cccn3C)n2-c2ccc(F)cc2)n1 was read as TTR transcr act 0.4.
Screening CCCCOCCCNC(=O)C[C@H]1C[C@@]2(C(=O)OC)C(=C[C@H](C(C)C)O[C@@H]2C2CC2)N(CCc2ccc(OC)c(OC)c2)C1=O returned TTR transcr act -0.4.
For CCCc1c(C(=O)NNc2ccccc2OC)cnn1-c1ccccc1 the results were TTR transcr act 12.4*, TTR inh HuH7 -9.2 and TTR act confirm 0.3.
Screening Cc1noc(C)c1NC(=O)Nc1ccc2c(c1)C(=O)N([C@H](C)CO)C[C@H](C)[C@@H](CN(C)S(=O)(=O)c1ccc(F)cc1)O2 returned TTR transcr act 6.9.
O=c1ccn(C2CC(O)C(COC(c3ccccc3)(c3ccccc3)c3ccccc3)O2)c(=O)[nH]1 (stereo not drawn) was read as TTR transcr act -3.4.
Screening O=c1[nH][nH]c(=O)c(Cl)c1Cl returned TTR transcr act 11.7*, TTR inh HuH7 -13.6 and TTR act confirm 0.1.
NC(=O)c1ccccc1N/C=C1\CCCCC1=O was read as TTR transcr act 0.8.
`O=C(Nc1cn(-c2ccccc2)nc1-c1ccc(Cl)cc1)c1ccccc1` gave TTR transcr act -0.2.
Screening CCC(C(=O)NCc1ccccc1)n1c(-c2cccs2)nc2ccccc21 (stereo not drawn) returned TTR transcr act 11.4*, TTR inh HuH7 -5.9 and TTR act confirm 1.5.
`Cc1nn2cc(-c3ccccc3)nc2[nH]c1=O` gave TTR transcr act 10.2*, TTR inh HuH7 0.9 and TTR act confirm -0.1.
Cn1c(=O)c2c(ncn2CC(=O)OCC(=O)NNC(=O)c2ccc(Cl)cc2)n(C)c1=O was read as TTR transcr act -0.4.
For O=C(Nc1sc2c(c1-c1nc3ccccc3s1)CCNC2)C(F)(F)F the results were TTR transcr act -0.2.
For CCCCCn1c(=S)[nH]c2cc(C(=O)N3CCCC3)ccc2c1=O the results were TTR transcr act 10.2*, TTR inh HuH7 2.4 and TTR act confirm 1.6.
CC(=O)c1ccc(S(=O)(=O)N2CCC(NC(=O)c3ccccc3)CC2)cc1 was read as TTR transcr act 1.1.
`CN(C)c1cccc(-c2nccc(N3CCC(C(N)=O)CC3)n2)c1` gave TTR transcr act -2.2.
Screening O=c1nc(SCc2ccc(Cl)cc2)nc(-c2ccccc2)[nH]1 returned TTR transcr act -1.4.
For COCCNC(=O)C1Cc2c(-c3ccc(NC(C)=O)cc3)ccnc2O1 (stereo not drawn) the results were TTR transcr act -1.0.
`C[C@H]1[C@@H](OC(=O)NCCc2ccccc2)CC[C@@]23CCCN2C(=O)CCC[C@@H]13` gave TTR transcr act 3.1.
`COC(=O)c1ccc(Cn2ccc3ccc(-c4ccc5ccn(C(=O)c6cccc(OC)c6)c5c4)cc32)cc1` gave TTR transcr act 1.7.
